Assay outcomes as filed in PubChem.
Only a selection was taken, and hits are over-represented in it overall.
Tb PYK inh = qHTS of Trypanosoma Brucei Inhibitors; pyruvate kinase (Trypanosoma brucei), Q57TT1; TbPYK enzyme, Kinase-Glo Plus ATP luminescence, 45 min; Potency, µM (highest dose often 76.8 µM), hits mostly inhibitors; 410,000 tested, 0.12% active; AID 624173, 2012; note: nearly all actives have a fitted effect of over 50% in size
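Glycolytic pyruvate kinase of T. brucei was incubated with substrate, test compound and 130 uM ADP for 45 minutes at room temperature. Luminescent Kinase-Glo Plus signal was measured after 10 minutes.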
Cycloheximide cs = Cycloheximide Counterscreen for Small Molecule Inhibitors of Shiga Toxin. cell reporter, cycloheximide protein synthesis inhibition counterscreen. max response, %. 300,000 tested, 12% active; in the data active = max response mostly above about 13%, no sharp cut-off; inactive = mostly below about 14%; note: read at 38.3 µM for the half of the compounds with a filed dose
LmPK inh = qHTS Assay for Inhibitors of Leishmania Mexicana Pyruvate Kinase (LmPK). Q27686. purified LmPK, Kinase-Glo ATP luminescence, 1 h. Potency, µM (titrated, usually from 57.5 µM), usual class: inhibitors. 290,000 tested, 0.37% active. AID 1721, 2009
Target sequence (Q27686 whole entry, looked up): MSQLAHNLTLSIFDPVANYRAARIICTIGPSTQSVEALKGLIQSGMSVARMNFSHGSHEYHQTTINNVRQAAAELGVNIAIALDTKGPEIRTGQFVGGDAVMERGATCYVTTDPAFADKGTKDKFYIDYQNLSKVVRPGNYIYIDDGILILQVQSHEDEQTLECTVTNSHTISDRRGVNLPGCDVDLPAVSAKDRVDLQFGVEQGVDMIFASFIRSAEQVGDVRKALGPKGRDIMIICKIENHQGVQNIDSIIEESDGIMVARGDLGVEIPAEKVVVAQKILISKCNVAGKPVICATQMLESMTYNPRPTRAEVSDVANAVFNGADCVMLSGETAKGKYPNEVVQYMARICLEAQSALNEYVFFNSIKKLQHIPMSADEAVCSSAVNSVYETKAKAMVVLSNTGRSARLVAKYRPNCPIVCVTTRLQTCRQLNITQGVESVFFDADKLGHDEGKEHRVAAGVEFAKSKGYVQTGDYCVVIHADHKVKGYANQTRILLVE
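Purified LmPK (0.1 nM) converted ADP (0.1 mM) to ATP with PEP (0.5 mM) in imidazole buffer pH 7.2 with KCl and MgCl2, 1 h at room temperature. ATP was read by Kinase-Glo luminescence; data normalized to uninhibited and no-enzyme controls.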
FBPA Giardia inh = qHTS Assay for Inhibitors of Fructose-1,6-bisphosphate Aldolase from Giardia Lamblia; purified Giardia FBPA; Potency, µM (top dose mostly 59.6 µM), hits mostly inhibitors; 290,000 tested, 0.71% active; note: nearly all actives have a fitted effect of over 55% in size
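40 nM FBPA preincubated 10 min at RT with compound (up to 57.5 uM final), then substrate plus GAPDH/TPI/NAD/arsenate coupling and diaphorase/resazurin added. Fluorescence read after 20 min at RT, 525/598 nm.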
Shiga inhibitor = A qHTS for Small Molecule Inhibitors of Shiga Toxin; inhibition, % at 38.7 µM; AID 2315, 2010; Vero cells, Shiga toxin protein synthesis inhibition reporter; 290,000 tested, 9.2% active; in the data active = inhibition mostly above about 28%, no sharp cut-off; inactive = mostly below about 43%
RE007 growth inh = qHTS Assay for Inhibitors of the HIV-1 protein Vpr; S. pombe RE007 Vpr strain, BacTiter-Glo ATP luminescence, 24 h; Potency, µM (highest dose often 92.2 µM), most hits filed as inhibitors; 360,000 tested, 0.21% active; AID 651644, 2012; active = well fitted falling curve with a large enough effect; inconclusive = small, poorly fitted or top-dose-only effect; inactive = no such curve, though single readings can be large or run the other way; note: nearly all actives have a fitted effect of over 50% in size
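Fission yeast RE007 carrying one integrated HIV-1 vpr copy, seeded at OD 0.01 in PMG+AL medium with 23 nL pinned compound. Grown 24 h at 30 degrees; viability read by BacTiter-Glo luminescence after 5 min.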
Of the large screens only hits and unclear results are named; the others gave an inactive call. Unless noted, calls come from the whole dose curve; as a rule, active = well fitted curve in the direction sought with a large enough effect; inconclusive = small, poorly fitted or top-dose-only effect, or another doubt; inactive = no such curve, though single readings can be large; an effect the other way counts as inactive or inconclusive.

O=C(COC(=O)C1CCN(C(=O)c2ccc(Cl)cc2)CC1)Nc1ccccc1F	none (no result: Cycloheximide cs, LmPK inh, FBPA Giardia inh, Shiga inhibitor)
Cc1cc(=O)oc2cc(NC(=O)c3cccc(S(=O)(=O)N(C)C)c3)ccc12	Cycloheximide cs 28, Shiga inhibitor 66
O=C(N/N=C/c1ccccc1)c1cc(-c2ccc3c(c2)OCO3)n[nH]1	Cycloheximide cs 14
O=C(COC(=O)c1c2c(nc3ccccc13)CCCC2)c1cccs1	Cycloheximide cs 23
CC1=C(c2ccc(C(C)C)cc2)S(=O)(=O)N=C1N1CCC(C(=O)NCc2ccccc2)CC1	none (no result: Cycloheximide cs, LmPK inh, FBPA Giardia inh, Shiga inhibitor, RE007 growth inh)
COc1ccc(C(=O)Nc2cccc(OC(=O)c3ccc(C)c(C)c3)c2)cc1	Cycloheximide cs 24, Shiga inhibitor 43
CCCCNC(=S)NNC(=O)c1ccc2c(c1)OCO2	none
Fc1ccc(CSc2nnc(-c3cccs3)o2)cc1	Cycloheximide cs 65, Shiga inhibitor 101
O=C(CSc1nccc(=O)[nH]1)c1cc2ccccc2o1	Cycloheximide cs 34.2, Shiga inhibitor 47.4
CC1CCN(C(=O)CS(=O)(=O)Cc2ccccc2)CC1	Cycloheximide cs 35, Shiga inhibitor 77
O=C(O)c1cnc(-c2ccccc2)nc1Oc1ccccc1	none
Nc1cc(Cl)nc(N/N=C/c2ccccc2[N+](=O)[O-])n1	Cycloheximide cs 47, Shiga inhibitor 87
O=C(CSCc1ccc(F)cc1)N1CCN(c2ccc(Cl)cc2)CC1	none (no result: Cycloheximide cs, LmPK inh, FBPA Giardia inh, Shiga inhibitor, RE007 growth inh)
COc1ccc(-c2nc3cnc(N4CCNCC4)nc3n(CCC#N)c2=O)cc1	none (no result: Cycloheximide cs, LmPK inh, Shiga inhibitor, RE007 growth inh)
CCOc1ccc2nc(N3CCCC(C(=O)NCCCN4CC(C)CC(C)C4)C3)sc2c1 (centres undefined)	Cycloheximide cs 32
O=C(CSc1nc2ncccc2[nH]1)c1cccc([N+](=O)[O-])c1	Cycloheximide cs 19
Cc1ccc(NC(=O)Nc2nnc(Cc3ccc([N+](=O)[O-])cc3)s2)cc1C	Cycloheximide cs 18
O=C(NNC(=S)NC1CCCCC1)c1ccccc1O	Cycloheximide cs 15.8, Shiga inhibitor 62.1
O=C(NCCC1=CCCCC1)c1ccc2c(=O)n3nc(Nc4ccccc4)sc3nc2c1	none (no result: Cycloheximide cs, LmPK inh, FBPA Giardia inh, Shiga inhibitor, RE007 growth inh)
O=C1/C(=C/c2ccc3c(c2)OCO3)Oc2cc(OCC(=O)N3CCC[C@H]3C(=O)O)ccc21	Cycloheximide cs 8.2
COc1ccc(C(=O)Nc2nnc(Cc3ccc(OC)c(OC)c3)s2)cc1	Cycloheximide cs 11
Cc1cc2cc3c(cc2nc1SCC(=O)N1CCOCC1)OCO3	none (no result: FBPA Giardia inh)
COc1cc(-c2cc3n(C)c(C)c(CCC(=O)NC4CCC(C)CC4)c(=O)n3n2)cc(OC)c1OC (centres undefined)	none (no result: Cycloheximide cs, LmPK inh, FBPA Giardia inh, Shiga inhibitor, RE007 growth inh)
CCN1C(=O)N(CC)C(=O)C2(Cc3ccccc3N3CCN(c4ccccc4)CC32)C1=O (centres undefined)	Cycloheximide cs 36, Shiga inhibitor 70
CCCOC(=O)c1ccccc1O	none (no result: Cycloheximide cs, LmPK inh, FBPA Giardia inh, Shiga inhibitor, RE007 growth inh)
COC(c1ccccc1)c1nnc(CCC(=O)NCCCc2ccccc2)o1 (centres undefined)	Cycloheximide cs 17
COc1cccc(C(=O)CN2C(=O)C(C)(C)Oc3ccc(C(=O)N4CCCCCC4)cc32)c1	Cycloheximide cs 31
COc1ccc(C(=O)N2CCCC(CCC(=O)NCc3ccc(F)c(F)c3)C2)cc1F (centres undefined)	none
Cc1ccccc1-c1nsc(SCC(=O)Nc2ccc3c(c2)OCO3)n1	Cycloheximide cs 33
CC(=O)c1ccc(NC(=S)NC2CCCC(C)C2C)cc1 (centres undefined)	Cycloheximide cs 17.1, Shiga inhibitor 48.1
CCOc1ccccc1NC(=O)CSc1nnc(CNC(=O)c2cc(OC)c(OC)c(OC)c2)o1	none (no result: FBPA Giardia inh)
CC(C)[C@@H](CC(=O)N[C@@H]1CCCC[C@H]1C(=O)N[C@H](CC(=O)N[C@@H](CCC(=O)O)CC(=O)O)Cc1c[nH]c2ccccc12)NC(=O)C[C@H](Cc1c[nH]c2ccccc12)NC(=O)[C@@H]1CCCC[C@H]1N	none (no result: Tb PYK inh, Cycloheximide cs, LmPK inh, Shiga inhibitor, RE007 growth inh)
Cc1ccn2cc(-c3cnoc3C)nc2c1	LmPK inh inconclusive
Cc1c(Cc2ccccc2)c(=O)oc2cc(OCC(=O)N3CCC(C(N)=O)CC3)ccc12	none
